Test results: PubChem BioAssay (NCATS)
Records with an inconclusive call do not appear. Active and inactive are the calls of the source. Calls come from the whole dose curve; as a rule, active = well fitted curve in the direction sought with a large enough effect; inconclusive = small, poorly fitted or top-dose-only effect, or another doubt; inactive = no such curve, though single readings can be large; an effect the other way counts as inactive or inconclusive.

Legend:
[1] = qHTS of pediatric cancer cell lines to identify multiple opportunities for drug repurposing: Primary screen for TC32 cells (AID 1347089); note: nearly all actives have a fitted effect of over 60% in size; note: potency is the fitted concentration of half-maximal effect
Outline: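 Luminescent ATP read-out (CellTiter-Glo) of metabolically active TC32 cells after 48 h exposure. Concentration-response curves came from 11-point (MIPE, 0.78 nM–46 µM) or 8-point (NPC, 0.59 nM–46 µM) primary titrations; follow-up used 11 points.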

[2] = qHTS of pediatric cancer cell lines to identify multiple opportunities for drug repurposing: Primary screen for DAOY cells (AID 1347090); note: nearly all actives have a fitted effect of over 55% in size; note: potency is the fitted concentration of half-maximal effect
Outline: (§1)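 Viability measured as metabolically active cells via CellTiter-Glo luminescence following 48 hours of compound exposure, 11-point dilutions in confirmatory testing. 500-1,000 cells/well plated 5 hours before dosing; controls were DMSO and 2.3 µM bortezomib.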

[3] = qHTS of pediatric cancer cell lines to identify multiple opportunities for drug repurposing: Primary screen for SJ-GBM2 cells (AID 1347091); note: potency is the fitted concentration of half-maximal effect
Outline: as §1

[4] = qHTS of pediatric cancer cell lines to identify multiple opportunities for drug repurposing: Primary screen for A673 cells (AID 1347092); note: nearly all actives have a fitted effect of over 45% in size; note: potency is the fitted concentration of half-maximal effect
Outline: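 Cell viability of A673 measured by CellTiter-Glo ATP luminescence after 48 hours compound exposure. Dilution series spanned 0.78 nM to 46 µM (MIPE, 11-point) or 0.59 nM to 46 µM (NPC, 8-point); bortezomib 2.3 uM positive control.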

[5] = qHTS of pediatric cancer cell lines to identify multiple opportunities for drug repurposing: Primary screen for BT-37 cells (AID 1347094); note: potency is the fitted concentration of half-maximal effect
Outline: (§2)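 Following a 5-hour attachment period, cells at 500-1,000/well received compounds and were cultured for 48 hours. CellTiter-Glo was added and luminescence read to estimate viable, metabolically active cells.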

[6] = qHTS of pediatric cancer cell lines to identify multiple opportunities for drug repurposing: Primary screen for NB-EBc1 cells (AID 1347095); note: potency is the fitted concentration of half-maximal effect
Outline: as §2

[7] = qHTS of pediatric cancer cell lines to identify multiple opportunities for drug repurposing: Primary screen for SK-N-SH cells (AID 1347098); note: nearly all actives have a fitted effect of over 65% in size; note: potency is the fitted concentration of half-maximal effect
Outline: (§3)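 Cells (500-1,000/well) rested 5 h, then received compounds for 48 h; metabolically active cells were measured by CellTiter-Glo luminescence. Final concentrations spanned up to 46 µM (MIPE, 11-point) or 0.59 nM-46 µM (NPC, 8-point) in primary screens, 11-point in follow-ups.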

[8] = qHTS of pediatric cancer cell lines to identify multiple opportunities for drug repurposing: Primary screen for LAN-5 cells (AID 1347100); note: potency is the fitted concentration of half-maximal effect
Outline: (§4)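 Viability after 48 h compound treatment at 37C, 500-1,000 cells/well, read as ATP luminescence with CellTiter-Glo. Primary screens used 11-point (MIPE, 0.78 nM-46 µM) or 8-point (NPC, 0.59 nM-46 µM) final concentrations; follow-up screens used 11-point dilutions.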

[9] = qHTS of pediatric cancer cell lines to identify multiple opportunities for drug repurposing: Primary screen for BT-12 cells (AID 1347101); note: nearly all actives have a fitted effect of over 25% in size; note: potency is the fitted concentration of half-maximal effect
Outline: as §3

[10] = qHTS of pediatric cancer cell lines to identify multiple opportunities for drug repurposing: Primary screen for Rh18 cells (AID 1347102); note: nearly all actives have a fitted effect of over 65% in size; note: potency is the fitted concentration of half-maximal effect
Outline: as §4

[11] = qHTS of pediatric cancer cell lines to identify multiple opportunities for drug repurposing: Primary screen for OHS-50 cells (AID 1347103); note: nearly all actives have a fitted effect of over 40% in size; note: potency is the fitted concentration of half-maximal effect
Outline: as §3

[12] = qHTS of pediatric cancer cell lines to identify multiple opportunities for drug repurposing: Primary screen for RD cells (AID 1347104); note: nearly all actives have a fitted effect of over 55% in size; note: potency is the fitted concentration of half-maximal effect
Outline: as §2

[13] = qHTS of pediatric cancer cell lines to identify multiple opportunities for drug repurposing: Primary screen for MG 63 (6-TG R) cells (AID 1347105); note: nearly all actives have a fitted effect of over 50% in size; note: potency is the fitted concentration of half-maximal effect
Outline: as §2

[14] = qHTS of pediatric cancer cell lines to identify multiple opportunities for drug repurposing: Primary screen for Rh30 cells (AID 1347107); note: nearly all actives have a fitted effect of over 75% in size; note: potency is the fitted concentration of half-maximal effect
Outline: as §4

[15] = qHTS of pediatric cancer cell lines to identify multiple opportunities for drug repurposing: Primary screen for Rh41 cells (AID 1347108); note: nearly all actives have a fitted effect of over 70% in size; note: potency is the fitted concentration of half-maximal effect
Outline: as §2

[16] = qHTS of pediatric cancer cell lines to identify multiple opportunities for drug repurposing: Primary screen for SK-N-MC cells (AID 1347093); note: potency is the fitted concentration of half-maximal effect
Outline: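 Metabolically active cells were quantified by ATP-dependent luminescence (CellTiter-Glo, 15 min at room temperature) following 48 h treatment. Cells had been plated at 500-1,000 per well and settled for 5 h beforehand.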

[17] = qHTS of pediatric cancer cell lines to identify multiple opportunities for drug repurposing: Primary screen for U-2 OS cells (AID 1347096); note: nearly all actives have a fitted effect of over 50% in size; note: potency is the fitted concentration of half-maximal effect
Outline: as §4

[18] = qHTS of pediatric cancer cell lines to identify multiple opportunities for drug repurposing: Primary screen for Saos-2 cells (AID 1347097); note: nearly all actives have a fitted effect of over 40% in size; note: potency is the fitted concentration of half-maximal effect
Outline: as §2

[19] = qHTS of pediatric cancer cell lines to identify multiple opportunities for drug repurposing: Primary screen for control Hh wild type fibroblast cells (AID 1347106);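 note: series mostly up to about 46 µM; a drop in luminescence marks cytotoxicity and a rise apparent proliferation; nearly all actives have a fitted effect of over 55% in size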
Outline: as §4

[20] = qHTS of pediatric cancer cell lines to identify multiple opportunities for drug repurposing: Primary screen for NB1643 cells (AID 1347099); note: nearly all actives have a fitted effect of over 50% in size; note: potency is the fitted concentration of half-maximal effect
Outline: as §2

Measured: Potency

Cc1[nH]nc2ccc(-c3cncc(OC[C@@H](N)Cc4c[nH]c5ccccc45)c3)cc12
active: [1] 1860 nM | [2] 1870 nM | [3] 1050 nM | [4] 118 nM | [5] 1530 nM | [6] 1660 nM | [7] 304 nM | [8] 166 nM | [9] 1530 nM | [10] 2960 nM | [11] 1530 nM | [12] 1480 nM | [13] 2350 nM | [14] 14800 nM | [15] 2640 nM

CN1CCN(c2ccc([N+](=O)[O-])c3no[n+]([O-])c23)CC1
inactive: [1] | [17] | [7] | [19] | [14]
active: [3] 23500 nM | [4] 23500 nM | [16] 18700 nM | [18] 26400 nM | [11] 34300 nM

C=CCC1=C(C)C(OC(=O)C2C(C=C(C)C)C2(C)C)CC1=O (configuration not stated)
active: [3] 30600 nM | [4] 48600 nM | [16] 38600 nM | [6] 68600 nM | [11] 28200 nM
inactive: [1] | [10] | [13]

O=C(O)CNC(=O)c1c(O)c2ccccc2n(Cc2ccccc2)c1=O
not listed: [4] | [6] | [9] | [11] | [16] | [19]
inactive: all other assays above

S=C(SSC(=S)N1CCCCC1)N1CCCCC1
active: [1] 938 nM | [2] 26.6 nM | [4] 26.6 nM | [16] 37.6 nM | [5] 309 nM | [18] 37.6 nM | [20] 94.4 nM | [8] 168 nM | [9] 38.9 nM | [10] 29.9 nM | [12] 29.9 nM
inactive: [14]

C[C@@H]1CC[C@H]2[C@@H](C)C(=O)O[C@@H]3O[C@@]4(C)CC[C@H]1[C@]32OO4
inactive: [1] | [3] | [4] | [17] | [18] | [7] | [20] | [8] | [10] | [19]
active: [16] 11800 nM

C[C@]12CC[C@H](O)CC1=CC[C@H]1[C@H]3CCC(=O)[C@@]3(C)CC[C@@H]12
active: [2] 23500 nM | [4] 18700 nM | [16] 16600 nM
inactive: [1] | [5] | [7] | [9] | [10] | [12] | [19]

CC(C)Oc1cccc(NC(=O)c2ccccc2C(F)(F)F)c1
inactive: [1] | [2] | [4] | [5] | [20] | [12] | [13] | [19] | [14] | [15]
active: [11] 25200 nM

CC(=O)[O][Hg][c]1ccccc1
active: [1] 1870 nM | [2] 1680 nM | [4] 106 nM | [16] 531 nM | [5] 2190 nM | [6] 21100 nM | [17] 2660 nM | [18] 668 nM | [20] 1190 nM | [9] 3470 nM | [10] 2660 nM | [11] 4900 nM | [12] 944 nM | [13] 2660 nM | [14] 2660 nM | [15] 1060 nM

CN1[C@H]2CC(O)C[C@H]1[C@H]1O[C@H]12 (some centres not stated)
active: [3] 9350 nM | [4] 18700 nM | [16] 9350 nM | [18] 13200 nM | [20] 20900 nM | [9] 19300 nM | [11] 9680 nM | [12] 33200 nM | [13] 14800 nM | [14] 23500 nM | [15] 23500 nM
inactive: [1] | [17] | [19]

COc1ccc(C(c2ccc(OC)cc2)C(Cl)(Cl)Cl)cc1
active: [3] 21500 nM | [4] 38200 nM | [16] 42800 nM | [6] 13500 nM | [18] 30300 nM | [7] 49800 nM | [20] 42800 nM
inactive: [1] | [19]

CC1(C)CC/C(=C/c2ccc(Cl)cc2)C1(O)Cn1cncn1 (configuration not stated)
not listed: [3] | [7] | [8] | [11] | [13] | [17] | [18] | [19]
inactive: all other assays above

O=S(=O)(F)Cc1ccccc1
not listed: [4] | [5] | [7] | [13] | [16] | [19]
inactive: all other assays above

C=C1C[C@H]2[C@H]3CCC(=O)[C@@]3(C)CC[C@@H]2[C@@]2(C)C=CC(=O)C=C12
not listed: [4] | [5] | [9] | [11] | [15] | [16] | [19] | [20]
inactive: all other assays above

CCO/N=C(\CC)C1=C(O)CC(c2c(C)cc(C)cc2C)CC1=O (configuration not stated)
inactive: [1] | [2] | [4] | [5] | [6] | [8] | [12] | [13] | [14] | [15]

CC(O)=C(C#N)C(=O)Nc1cc(Br)ccc1Br
active: [16] 332 nM | [20] 1320 nM
not listed: [3] | [6] | [7] | [8] | [15] | [18]
inactive: all other assays above
